From ChEMBL document CHEMBL4513216, “Probing the Open Global Health Chemical Diversity Library for Multistage-Active Starting Points for Next-Generation Antimalarials” (ACS Infect Dis, 2020)
Screen size: about 69,000 compounds; about 8,600 (12%) showed an effect of 50% or more. This excerpt belongs to a sample that is enriched for strong results.

test system: Plasmodium berghei; assay: Screen against P. berghei liver stage (PbLuc), transformed with Luciferase, at 10uM; type: functional, HepG2; conditions: tested at 10 uM

Going from `COc1ncccc1C(=O)N1CC[C@H]2C[C@@H](c3noc(C)n3)O[C@@H]2C1` to `Cc1cc(CN2CC[C@H]3C[C@H](C(=O)N4CCC(C)CC4)O[C@H]3C2)no1`, the INHIBITION rises from 15.4% to 34.7%.

Compared with `COCC1CC2(CCN(Cc3ccco3)CC2)CN1C(C)C` (stereo unspecified), `c1cncc(-c2ccc3c(c2)CCC32CCN(Cc3ccco3)CC2)c1` is higher in INHIBITION: 14.6% for the first, 26.5% for the second.

Compared with `CCn1cc(CNCC(c2ccc(Cl)cc2)n2cccn2)cn1` (stereo unspecified), `CC(=O)N1C[C@H]2CC[C@@H](C1)N(Cc1ccc(Cn3cccn3)cc1)C2` is higher in INHIBITION: 3.58% for the first, 4.59% for the second.

Going from `Cc1nc2cc(NC(=O)Cn3ncc(N4CCCC4)cc3=O)ccc2s1` to `COCCN1CCC(c2nc3ccc(N4CCCC4)cn3n2)CC1`, the INHIBITION rises from 41.2% to 52%.

First: COCCN1C(=O)CCC12CCC(NCc1cccc(C)n1)CC2 (stereo unspecified)
Second: COCCN1CCC2(CCN(c3ncccn3)CC2)C1=O
The INHIBITION of the first is higher: 41% for the first, 34.6% for the second.

First: O=C(Cc1c[nH]c2ncccc12)NCC(O)c1ccccc1F (stereo unspecified)
Second: O[C@@H]1CC(CNCc2cccc(Cl)c2)(COc2cccnc2)C[C@@H]1O (stereo partly specified)
The INHIBITION of the first is lower: 26.05% for the first, 37.4% for the second.

Going from `CCn1ncc(CN(C)C(=O)c2cc(C(F)(F)F)n(C)n2)c1C` to `Cc1cc(C(=O)N(C)Cc2cnn(C)c2C)n(C)n1`, the INHIBITION rises from 1.86% to 68.9%.

First: Cc1c(CN(C)C(=O)c2ccnn2C)cnn1C
Second: Cn1cc(C2CCCN2C(=O)Cc2coc(-c3ccccc3)n2)cn1 (stereo unspecified)
The INHIBITION of the first is higher: 31.7% for the first, 13.9% for the second.

Going from `O=C(Cc1csc(-c2ccco2)n1)N1CCSCC1` to `COc1cccc(-c2nc(CC(=O)NC3(C)CCS(=O)(=O)C3)cs2)c1` (stereo unspecified), the INHIBITION falls from -5.25% to -10.1%.

Going from `CCN(Cc1ccccc1)C(=O)CN1CCCC(Cn2cncn2)C1` (stereo unspecified) to `CN(Cc1ccccc1)C(=O)CN1CCCC(Cn2cncn2)C1` (stereo unspecified), the INHIBITION falls from 63.9% to -25.9%.

Compared with `CN(Cc1ccsc1)C(=O)CN1CCCC(Cn2cncn2)C1` (stereo unspecified), `CN(Cc1cccc(F)c1)C(=O)CN1CCCC(Cn2cncn2)C1` (stereo unspecified) is higher in INHIBITION: 17.5% for the first, 75.2% for the second.

First: CCN(Cc1ccccc1)C(=O)CN1CCOC(Cn2cncn2)C1 (stereo unspecified)
Second: CN(Cc1cccc(F)c1)C(=O)CN1CCOC(Cn2cncn2)C1 (stereo unspecified)
The INHIBITION of the first is lower: -122% for the first, 37.9% for the second.

Compared with `CN(Cc1ccc(F)cc1)C(=O)CN1CCCC(Cn2cncn2)C1` (stereo unspecified), `Cc1ccc(CN(C)C(=O)CN2CCCC(Cn3cncn3)C2)cc1` (stereo unspecified) is higher in INHIBITION: 11.6% for the first, 51.1% for the second.

First: CN(Cc1cccc(F)c1)C(=O)CN1CCCCC1Cn1cncn1 (stereo unspecified)
Second: Cc1cnn(CC2CCCN2C(=O)c2ccc(F)cc2Cl)c1 (stereo unspecified)
The INHIBITION of the first is higher: 13.5% for the first, -81.1% for the second.

First: CO[C@H]1CCN(S(=O)(=O)c2cccs2)[C@H]1Cc1cccnc1
Second: COc1ccc(CN(C)C2CCN(S(C)(=O)=O)CC2)c2cccnc12
The INHIBITION of the first is lower: -5.05% for the first, 30.5% for the second.

Going from `Cc1cc(C(=O)NCCN2CCN(S(C)(=O)=O)CC2)no1` to `Cc1noc(CN2CCN(C(=O)N(C)C)CC2)n1`, the INHIBITION rises from 10.3% to 23.5%.

First: COc1cc(C2CC(=O)Nc3c2cnn3C)ccc1O (stereo unspecified)
Second: COC(=O)c1ccc(NC(C)c2ccc3c(c2)CC(=O)N3)nn1 (stereo unspecified)
The INHIBITION of the first is higher: 10.9% for the first, -4.12% for the second.

Compared with `CC(=O)N1C[C@@H](c2ccsc2)[C@@H]2CN(Cc3ccccc3C)CC[C@@H]21`, `CC(=O)N1C[C@@H](c2ccsc2)[C@@H]2CN(Cc3ccccc3Cl)CC[C@@H]21` is higher in INHIBITION: 64.9% for the first, 73.8% for the second.

Compared with `COc1ccccc1CN1CC[C@H]2[C@@H](C1)[C@H](c1ccsc1)CN2C(C)=O`, `CC(=O)N1C[C@@H](c2ccsc2)[C@@H]2CN(CC3CCCCC3)CC[C@@H]21` is higher in INHIBITION: 24.8% for the first, 30.8% for the second.

Going from `O=C(C1CCC1)N1C[C@@H](c2ccsc2)[C@@H]2CN(C3CCCC3)CC[C@@H]21` to `O=C(C1CCCC1)N1C[C@@H](c2ccsc2)[C@@H]2CN(C3CCCC3)CC[C@@H]21`, the INHIBITION rises from 5.34% to 45.2%.

First: Cc1n[nH]c(C)c1-c1cnc(C2CCN(S(C)(=O)=O)CC2)cn1
Second: CC(=O)N1CCC(n2nccc2-c2cnc(N(C)CCO)nc2)CC1
The INHIBITION of the first is lower: 11.1% for the first, 11.5% for the second.

First: Cc1nnc(N2CCO[C@H]3[C@@H](OCc4ccccn4)CC[C@@H]32)s1
Second: CC(=O)N(Cc1noc(C2CC2)n1)C1CCN(Cc2ccccc2)C1 (stereo unspecified)
The INHIBITION of the first is higher: 11.4% for the first, -6.44% for the second.

First: COCC1CCN(C(C(=O)O)c2c(F)cccc2OC(C)C)CC1 (stereo unspecified)
Second: COc1ccc(CN(C)C2CCN(C(=O)C(C)C)CC2)c2cccnc12
The INHIBITION of the first is higher: 35.1% for the first, 8.97% for the second.

Going from `CN(C)S(=O)(=O)Nc1ccc(Oc2ccc3c(c2)OCO3)cc1` to `O=S(=O)(Nc1ccc(Oc2ccc3c(c2)OCO3)cc1)N1CCCCC1`, the INHIBITION rises from 41.2% to 52.7%.

First: O=S(=O)(Nc1ccc2c(c1)OCCO2)N1CCCCC1
Second: Cc1cccc(S(=O)(=O)N2CCC3(CC2)CC(N(C)C)CO3)c1 (stereo unspecified)
The INHIBITION of the first is lower: 8.44% for the first, 72% for the second.

Going from `c1cc(-c2ccc3c(c2)C2(CCNCC2)CC3)ccn1` to `c1cc(-c2ccc3c(c2)CCC32CCNCC2)ccn1`, the INHIBITION falls from 82.2% to 57.1%.

Compared with `c1cncc(-c2ccc3c(c2)CCC32CCN(Cc3nccs3)CC2)c1`, `CN(C)CC(=O)N1CCC2(CCc3cc(-c4cccnc4)ccc32)CC1` is lower in INHIBITION: 57.1% for the first, 15.3% for the second.

Going from `O[C@H]1[C@H](n2cc(-c3cccnc3)nn2)c2ccccc2C12CCNCC2` to `c1cncc(-c2ccc3c(c2)C2(CCNCC2)CC3)c1`, the INHIBITION falls from 31.2% to 27.5%.

Going from `CN(C)CC(=O)N1CCC2(CCc3ccc(-c4ccncc4)cc32)CC1` to `O=C(CCO)N1CCC2(CCc3ccc(-c4ccoc4)cc32)CC1`, the INHIBITION falls from 21.6% to 0.923%.

Compared with `OCCN1CCC2(CCc3cc(-c4ccoc4)ccc32)CC1`, `c1cncc(-c2ccc3c(c2)CCC32CCNCC2)c1` is higher in INHIBITION: 28.2% for the first, 57.1% for the second.

Going from `Cc1ccc2c(c1)CCC21CCN(C(=O)CO)CC1` to `CCOC1COC2(CCN(S(=O)(=O)c3cccc(C)c3)CC2)C1` (stereo unspecified), the INHIBITION rises from 10.1% to 27.6%.

First: CCOc1ccc(NC(=O)c2cc3c([nH]c2=O)CCC3)cc1
Second: COc1ccc(CNC(=O)Nc2ccc(S(=O)(=O)C(F)F)cc2)cc1
The INHIBITION of the first is lower: -29.6% for the first, 66.2% for the second.

Going from `NC(=O)NC1CCN(Cc2ccccc2OCC(F)(F)F)CC1` to `CS(=O)(=O)NC[C@@H]1OC[C@H]2CN(Cc3ccccc3)CC[C@H]21`, the INHIBITION falls from 6.7% to -54.9%.

First: CC(C)c1sc(Cl)nc1C(=O)NCc1ccncc1
Second: CCn1cc(NC(=O)C(C)n2ncc(Cl)c2C)c(C(=O)NCC(C)C)n1 (stereo unspecified)
The INHIBITION of the first is lower: -23% for the first, 11% for the second.

First: COc1nn(C)c2c1CCCN(C(=O)c1ccc(C)c(F)c1)C2
Second: Cc1cccc(C(=O)N2C[C@@H]3CCN(C(C)C)C[C@@H]3C2)c1
The INHIBITION of the first is higher: -8.94% for the first, -38.1% for the second.

First: CS(=O)(=O)NC[C@H]1OC[C@H]2CN(Cc3ccsc3)CC[C@H]21
Second: Cc1ccc(CN2C[C@@H]3[C@@H](C(=O)NCC4CC4)CCS(=O)(=O)[C@@H]3C2)cc1
The INHIBITION of the first is lower: -24.1% for the first, -21.1% for the second.

Going from `Cn1ccc(CNC(=O)Nc2ccc(S(=O)(=O)C(F)F)cc2)c1` to `CN(C)c1ccc(CNC(=O)Nc2ccc(S(=O)(=O)C(F)F)cc2)cc1`, the INHIBITION falls from 30.4% to -3.99%.

Compared with `Cc1cccc(Sc2nccn(C)c2=O)c1`, `O=C(NC1CCCC1)c1cc(Sc2ncccn2)ccn1` is lower in INHIBITION: 20.3% for the first, -48.4% for the second.

Compared with `CN(C)C1COC2(CCN(S(=O)(=O)c3ccc(F)cc3)CC2)C1` (stereo unspecified), `COC1COC2(CCN(S(=O)(=O)c3ccc(F)cc3)CC2)C1` (stereo unspecified) is lower in INHIBITION: 57.5% for the first, 32.1% for the second.

Going from `CCOC1COC2(CCN(S(=O)(=O)c3ccc(F)cc3)CC2)C1` (stereo unspecified) to `CCOC1COC2(CCN(S(=O)(=O)c3cccc(F)c3)CC2)C1` (stereo unspecified), the INHIBITION falls from 45.7% to 29.6%.

Compared with `CCOCC1CN(S(=O)(=O)N(C)C)Cc2cnn(C)c21` (stereo unspecified), `CCS(=O)(=O)N1CCC2(CCN(Cc3nccs3)CC2)CC1` is lower in INHIBITION: 33.5% for the first, 26.5% for the second.

First: COCCN1CCO[C@@H]2CN(C(=O)Cc3ccccc3)CC[C@@H]2C1
Second: CCC1CN(C(=O)Cc2coc(-c3ccccc3)n2)CCO1 (stereo unspecified)
The INHIBITION of the first is higher: 18.5% for the first, 7.4% for the second.

Going from `O=C(CCN1CCCO1)N1CC[C@@H](CNC(=O)N2CCCC2)[C@H](O)C1` to `O=C(CCN1CCCCO1)N1CC[C@H](O)[C@@H](O)C1`, the INHIBITION falls from 43.7% to 28.7%.

First: CC(C)O[C@H]1CN(C(=O)CCN2CCCCO2)C[C@@H]1O
Second: COCC(=O)N1CCC(c2nc3ccc(N4CCOCC4)cn3n2)CC1
The INHIBITION of the first is higher: 57.6% for the first, 45.2% for the second.

Going from `COCC1CCN(c2cc(C3CN(C)CCO3)nc(C)n2)CC1` (stereo unspecified) to `COCCN1CCC(c2nc3ccc(NC4CCC4)cn3n2)CC1`, the INHIBITION rises from 23.9% to 57.5%.

First: Cn1cc(C2CN(C(=O)Cc3coc(-c4ccccc4)n3)CCO2)cn1 (stereo unspecified)
Second: CC(C)(C)C(=O)N1CCCC(c2ncncc2-c2ccncc2)C1 (stereo unspecified)
The INHIBITION of the first is higher: 53.9% for the first, 49.6% for the second.

First: O=C1COc2cc(C(=O)NS(=O)(=O)c3cccc(Cl)c3)ccc2N1
Second: Cc1cc(C)cc(C(=O)Nc2cn[nH]c2)c1
The INHIBITION of the first is higher: 47% for the first, 7.77% for the second.

Compared with `COc1ccc(CN(C)C2CSCCSC2)c2cccnc12`, `COCCN1CCC(c2nc3ccc(NC(C)C)cn3n2)CC1` is lower in INHIBITION: 57.4% for the first, 19.5% for the second.

First: O=C(c1ccccc1F)N1CCC2(CC1)CC(N1CCCC1)CO2 (stereo unspecified)
Second: c1cc2nc(C3CCN(CC4CC4)CC3)nn2cc1N1CCCC1
The INHIBITION of the first is higher: 44.8% for the first, 8.47% for the second.

First: CN(C)C(=O)c1n[nH]c2c1CN(CC1CCCCC1)C2
Second: CCN1CCC(c2nc3ccc(NC4CCC4)cn3n2)CC1
The INHIBITION of the first is lower: 25.6% for the first, 46.6% for the second.

In the case of `O=C(C1CCOCC1)N1CCc2ncc(CN3CCOCC3)n2CC1`, the INHIBITION was -3.88%.
